Test results published in PubChem BioAssay AID1159580 (chemical genetic matrix, 2015).
“And” between values parts separate entries of the source, which are not always exact repeats. Equal entries are not always repeated. Among all 5,500 compounds or so, about 2,000 (36%) were called active. Not shown: some 18% with an inconclusive outcome. Cut-off read from the data, not from the text of the source: active = normalized growth mostly below about 0.91 (no sharp cut-off); inconclusive = no clear call, values can overlap the other calls; inactive = mostly above about 0.92. This is one part of the list.

Assay: chemical genetic growth profiling, strain panel (AID 1159580);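 note: tested at 20 µM; growth read once vehicle control cultures reached saturation at 30 °C; 1 = growth at the plate median or of vehicle wells; lower values mean less growth of the strain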
Conditions: S. cerevisiae deletion strains, growth OD

Measured: normalized growth

NC(=O)c1cnccn1
inactive: locus YAL013W, strain DEP1, hits give low values 1.01 and 1.02 | locus YAL021C, strain ccr4, hits give low values 0.992 | locus YAL026C, strain drs2, hits give low values 1.01 | locus YAL030W, strain snc1, hits give low values 0.996 | locus YAL040C, strain CLN3, hits give low values 1 | locus YBL061C, strain skt5, hits give low values 0.988 | locus YBR009C, strain hhf1, hits give low values 1.01 | locus YBR021W, strain FUR4, hits give low values 1.02 | locus YBR023C, strain chs3, hits give low values 1.01 | locus YBR171W, strain sec66, hits give low values 0.968 | locus YBR229C, strain ROT2, hits give low values 1 | locus YBR231C, strain swc5, hits give low values 0.984 | locus YBR279W, strain paf1, hits give low values 1 | locus YCL011C, strain gbp2, hits give low values 1 | locus YCL016C, strain dcc1, hits give low values 1.01 | locus YCL029C, strain bik1, hits give low values 1 | locus YCL061C, strain MRC1 (second series), hits give low values 1.01 | locus YCL069W, strain vba3, hits give low values 1 | locus YCR088W, strain abp1, hits give low values 0.981 | locus YDL005C, strain med2, hits give low values 0.974 | locus YDL035C, strain GPR1, hits give low values 1.01 | locus YDL040C, strain nat1, hits give low values 0.984 | locus YDL074C, strain BRE1, hits give low values 1 | locus YDL101C, strain DUN1, hits give low values 1.01 | locus YDL134C, strain PPH21, hits give low values 1.01 | locus YDL185W, strain tfp1, hits give low values 1.02 | locus YDL192W, strain arf1, hits give low values 1.01 | locus YDR001C, strain nth1, hits give low values 0.996 | locus YDR069C, strain doa4, hits give low values 0.982 | locus YDR101C, strain arx1, hits give low values 1 | locus YDR137W, strain rgp1, hits give low values 0.98 | locus YDR150W, strain NUM1, hits give low values 0.993 and 1 | locus YDR159W, strain sac3, hits give low values 1 | locus YDR162C, strain NBP2, hits give low values 1.01 | locus YDR195W, strain ref2 0.905 | locus YDR297W, strain sur2, hits give low values 0.994 | locus YDR318W, strain mcm21, hits give low values 1.02 | locus YDR334W, strain swr1, hits give low values 0.98 | locus YDR335W, strain msn5, hits give low values 0.99 | locus YDR363W, strain ESC2, hits give low values 0.964 | locus YDR388W, hits give low values 1.01 | locus YDR392W, strain spt3, hits give low values 1.05 | locus YDR502C, strain sam2, hits give low values 1.01 | locus YEL003W, strain gim4, hits give low values 0.992 | locus YEL037C, strain rad23, hits give low values 0.995 | locus YEL061C, strain CIN8 (second series), hits give low values 0.994 | locus YEL061C, strain CIN8, hits give low values 1 | locus YER002W, strain NOP16, hits give low values 1.01 | locus YER015W, strain faa2, hits give low values 0.995 | locus YER016W, strain bim1, hits give low values 1 | locus YER110C, hits give low values 0.995 | locus YER111C, strain swi4, hits give low values 0.993 | locus YER155C, strain BEM2 (second series), hits give low values 0.955 | locus YER155C, strain BEM2, hits give low values 1.01 | locus YER167W, strain BCK2, hits give low values 1.01 | locus YFR010W, strain ubp6, hits give low values 0.979 | locus YGL078C, strain dbp3, hits give low values 0.993 | locus YGL086W, strain mad1, hits give low values 1.02 | locus YGL167C, strain pmr1, hits give low values 0.987 | locus YGL173C, strain kem1, hits give low values 0.983 | locus YGL227W, strain vid30, hits give low values 0.991 | locus YGL240W, strain doc1, hits give low values 0.959 | locus YGL248W, strain PDE1, hits give low values 1 | locus YGL253W, strain hxk2, hits give low values 1.02 | locus YGR135W, strain pre9, hits give low values 0.996 | locus YGR229C, strain SMI1, hits give low values 1.03 and 1.02 | locus YGR252W, strain gcn5, hits give low values 0.988 | locus YHR013C, strain ard1, hits give low values 0.966 | locus YHR027C, strain rpn1, hits give low values 0.995 | locus YHR030C, strain SLT2, hits give low values 1 and 1.07 | locus YHR079C, strain IRE1 (second series), hits give low values 1.01 | locus YHR079C, strain IRE1, hits give low values 1.03 | locus YHR094C, strain hxt1, hits give low values 0.999 | locus YHR129C, strain ARP1, hits give low values 0.996 | locus YHR142W, strain chs7, hits give low values 0.992 | locus YHR200W, strain rpn10, hits give low values 1 | locus YIL066C, strain RNR3, hits give low values 1.01 | locus YIL073C, strain SPO22, hits give low values 1.06 | locus YIL125W, strain kgd1, hits give low values 0.999 | locus YIR030C, strain dcg1, hits give low values 1 | locus YJL092W, strain hpr5, hits give low values 0.974 | locus YJL095W, strain BCK1 (second series), hits give low values 0.995 | locus YJL095W, strain BCK1, hits give low values 0.997 and 1.06 | locus YJL115W, strain asf1, hits give low values 0.995 | locus YJL129C, strain trk1, hits give low values 0.981 | locus YJL134W, strain LCB3, hits give low values 1.01 | locus YJL154C, strain vps35, hits give low values 0.991 | locus YJL164C, strain tpk1, hits give low values 1.01 | locus YJL166W, strain qcr8, hits give low values 0.969 | locus YJL168C, strain set2, hits give low values 1.01 | locus YJL187C, strain SWE1 (second series), hits give low values 1.01 | locus YJR043C, strain POL32, hits give low values 1 | locus YJR066W, strain TOR1, hits give low values 1
